The source of these data is ChEMBL document CHEMBL1157539, “Thousands of chemical starting points for antimalarial lead identification” (Nature, 2010).

The test system of the test is Plasmodium falciparum. The test is described as follows: GSK_TCMDC: Inhibition of Plasmodium falciparum Dd2 in whole red blood cells, using parasite LDH activity as an index of growth. Test compounds present at 2uM. The format is functional.
`O=C(Nc1cccc(-c2cccc(-c3nc4ccccc4[nH]3)c2)c1)Nc1ccc(F)c(F)c1F` yielded an Inhibition of 95%. The same measure for `COc1ccc2ncc(F)c([C@@H](O)CN3CCC(NCc4cc(C#N)c5c(c4)CCO5)CC3)c2n1`: 50%; for `COc1cc(F)c2ncc(Cl)c([C@H](O)CN3CCC(NCc4cc5c(cn4)OCCO5)CC3)c2c1.Cl`: 49%. The same measure for `CN(C)/C(=N/C(=N)NCc1ccc(Cl)c(Cl)c1)NCCCCCCN/C(=N\C(=N)NCc1ccc(Cl)c(Cl)c1)N(C)C`: 99%; for `O=C(/C=C/c1ccc2ccccc2c1)NCCCCCN1CCC(c2c[nH]c3ccccc23)CC1`: 4%.

`Cc1noc(C)c1-c1cccc(CNCc2cccc(-c3csc(-c4nc5ccccc5[nH]4)c3)c2)c1.O=C(O)C(F)(F)F` showed an Inhibition of 74%. The figure for `O=C(N[C@@H](CC1CCCCC1)C(=O)NCCN1CCCCC1)c1ccc(O)c(-c2ccc(Cl)c(Cl)c2)c1` is 99%; for `COc1cc2c(cc1S(=O)(=O)c1ccc(NC(=O)c3cc4ccccc4s3)cc1)CCN(C)CC2` it is 88%; for `CCCCN1CCCC[C@H]1[C@@H](O)c1ccnc2ccc(OCC)cc12` it is 88%. `Nc1nc2c(cnn2CCCCCCCP(=O)(O)O)c(=O)[nH]1` displayed an Inhibition of 91%. The same measure for `Clc1ccc(Cc2nc3ccccc3[nH]2)cc1Cl`: 2%; for `Cc1cc2c(cc1C(F)(F)F)N(C(=O)Nc1cc(C(=O)NCCN(C)C)cc(C(F)(F)F)c1)CC2`: 50%; for `COC(=O)[C@@H](NC(=O)[C@@H](Nc1ccc(C#N)c2ccccc12)C(C)(C)C)c1ccc(O)cc1`: 74%.

In general, Inhibition refers to how much of the control response was suppressed. Lower therefore signals little suppression.
